# High-throughput results deposited in PubChem by National Center for Advancing Translational Sciences (NCATS).
# Cycloheximide cs: Cycloheximide Counterscreen for Small Molecule Inhibitors of Shiga Toxin. cell reporter, cycloheximide protein synthesis inhibition counterscreen. max response, %. 300,000 tested, 12% active. AID 2314, 2010; in the data active = max response mostly above about 13%, no sharp cut-off; inactive = mostly below about 14%; note: read at 38.3 µM for the half of the compounds with a filed dose; 0% is about no effect
# Pf growth 96h: Primary qHTS for delayed death inhibitors of the malarial parasite plastid, 96 hour incubation; 320,000 tested, 6.9% active; AID 504834, 2011; Potency, µM (highest dose often 28.7 µM), without a hit: at the top dose activity change, negative = inhibition, most hits filed as inhibitors; P. falciparum luciferase reporter growth, 96 h; note: potency is the fitted concentration of half-maximal effect; % is set by controls: 0 for no effect and ±100 for the full control effect
#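 Luminescence readout: decreased luciferase signal marks inhibited growth of reporter-expressing P. falciparum in infected red cells (2% hematocrit, 0.05% parasitemia final), exposed to compound two generations (96 h, 37 C, 5% CO2).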
# Pf growth 48h: Primary qHTS for delayed death inhibitors of the malarial parasite plastid, 48 hour incubation; P. falciparum luciferase growth in erythrocytes, 48 h; Potency, µM (titrated, usually from 28.7 µM), inactives show at the highest dose activity change, negative = inhibition, most hits filed as inhibitors; 310,000 tested, 5.9% active; AID 504832, 2011; note: potency is the fitted concentration of half-maximal effect; % is set by controls: 0 for no effect and ±100 for the full control effect
#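 Read-out is firefly luciferase luminescence from an integrated reporter in P. falciparum, so falling signal marks reduced parasite growth. Infected erythrocytes were at 2% hematocrit and 0.1% parasitemia (final) in Albumax-supplemented RPMI 1640.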
# Shiga toxin inh: A qHTS for Small Molecule Inhibitors of Shiga Toxin; Vero cells, Shiga toxin protein synthesis inhibition reporter; inhibition, % at 38.7 µM; 290,000 tested, 9.2% active; AID 2315, 2010; in the data active = inhibition mostly above about 28%, no sharp cut-off; inactive = mostly below about 43%; note: 0% is about no effect
# The depositor's hits bear a star; i = inactive; u = inconclusive; x = no result given; + = active, no number; [ ] = remark or other dose. Most compounds without a hit are left out; they make up all but 21% or so of the library. Unless noted, calls come from the whole dose curve; as a rule, active = well fitted inhibition curve with a large enough effect; inconclusive = small, poorly fitted or top-dose-only effect, or another doubt; inactive = no such curve, though single readings can be large or run the other way.
SMILES,Cycloheximide cs,Pf growth 96h,Pf growth 48h,Shiga toxin inh
CC1(C)CC2=C(CO1)C(=S)NC(c1ccccc1)N2CC1CCCO1 (stereo not drawn),-0.8,u,u,-1.7
COCCCNC(=O)c1ccc(S(=O)(=O)c2ccc(C)cc2)c(NC(C)=O)c1,-5.0,15.0%,-1.9%[0.00184 µM],4.0
CN1CCN(CC(=O)Nc2nc(-c3ccccc3)cs2)CC1,8.5,45.6%,6.2%,-0.1
CCOc1cccc(N(C(=O)CCC(=O)Nc2cc(C)on2)C(C(=O)NC(C)(C)C)c2ccc(OC)cc2)c1 (stereo not drawn),4.1,u,3.29µM*,-5.7
CC(C)Oc1ccccc1C1(c2ccccc2)NC(=O)NC1=O (stereo not drawn),-0.8,u,14.6%,x
COC(=O)CNC(c1ccccc1)c1cc(Br)ccc1NS(=O)(=O)c1ccc(C)cc1 (stereo not drawn),1.5,42.5%,11.7µM*,-9.1
CC(=O)N1c2ccc(S(=O)(=O)NCC3CCC(C(=O)N4CCCCC4)CC3)cc2CC1C (stereo not drawn),-4.3,2.1%,-14.1%,20.6
NS(=O)(=O)Oc1ccccc1,-2.2,38.2%,72.3%,-4.7
Cc1ccc(CN2CCNC(=O)C2CC(=O)NCCCn2ncc3ccccc32)o1 (stereo not drawn),-2.2,u,9.9%,-8.9
O=C(CSc1cccc[n+]1[O-])CSc1cccc[n+]1[O-],7.2,0.185µM*,9.28µM*,-7.9
O=C(C[n+]1cc(-c2ccccc2)n2c1CCC2)N1c2ccccc2Sc2ccccc21,8.8,u,4.15µM*,13.1
CCOC(=O)C1CCN(C(=O)CCCN2C(=O)c3ccccc3C2=O)CC1,-1.2,x,7.1%,-4.5
CCOc1ccc(C2=NNC(c3cccs3)=Nc3ccc(OCC)cc32)cc1,3.8,u,x,29.7*
N/C(=N\OC(=O)c1ccco1)c1ccccc1,32.4*,13.4%,320.6%,+
CCOC(=O)CNc1c(-c2ccc(F)cc2)nc2cnccn12,-3.3,21.1%,-13.3%,-6.6
O=C(/C=C/c1ccccc1Cl)Nc1ccc(Cl)cn1,22.5,-19.4%,222.1%,48.1*
Cc1ccc(N2CCN(S(=O)(=O)N3CCCCC3)CC2)cc1Cl,-2.0,3.3%,-13.3%,-7.8
COc1cccc(NC(=O)COC(=O)C2CC(=O)N(c3ccc(C)cc3)C2)c1 (stereo not drawn),x,20.4%,34.4%,x
CC1CCCN(C2(O)C(=O)Nc3c(C(F)(F)F)cccc32)C1 (stereo not drawn),9.4*,-12.5%,4.15µM*,24.2
COCCn1nnnc1C(c1cccs1)N1CCN(c2cc(C)ccc2C)CC1 (stereo not drawn),-0.8,u,13.1µM*,11.4
O=C(CCNC(=O)c1ccccc1)OCC(=O)c1ccccc1,13.4,95.4%,27.7%,7.3
CCCCCCCC[n+]1cccc2c3ccccc3ccc21,-5.7,31.7%,1.17µM*,-1.2
COCCNC(=O)CN1C(=O)NC2(CCCc3ccccc32)C1=O (stereo not drawn),5.6,18.1%,5.2%,12.7
c1ccc2[nH]c(CSc3nccs3)nc2c1,23.3*,u,34.2%,75.0*
COc1ccc2cc(C#N)c(N3CCN(C(=O)c4ccccc4C)CC3)nc2c1,-2.3,31.1%,u,31.0
SMILES,Cycloheximide cs,Pf growth 96h,Pf growth 48h,Shiga toxin inh
Cc1ccc(NCCC#N)cc1C,11.2,96.1%,-7.4%,-3.7
COC(=O)c1cc2occc2n1Cc1nc(-c2ccccc2Cl)oc1C,-4.3,11.7µM*,-18.6%,-17.0
Cc1ccc(NC(=S)c2ccncc2)c(C)c1,9.6,24.3%,19.9%,-2.8
CCc1cc(C(=O)N2CCCC(CNC(=O)c3ccc(-c4ccccc4)cc3)C2)no1 (stereo not drawn),13.8*,u,-8.2%,14.8
COc1ccc(N2CCN(C(=O)CCc3nnc4ccc(N5CCC(C)CC5)nn34)CC2)cc1,-1.6,-2.2%,-20.2%,1.7
CCOc1ccc(N(CC(=O)Nc2ccc(Br)cc2)S(C)(=O)=O)cc1,30.0*,u,50.8%,54.1*
CC(NC(=O)c1cc(F)c(F)c(F)c1F)c1ccc(-n2ccnc2)cc1 (stereo not drawn),-1.3,-4.2%,u,-9.2
O=C(N/N=C/c1cnc(N2CCOCC2)s1)c1ccccc1,19.8*,-6.3%,39.0%,37.5
O=C(COc1ccccc1O)Nc1ccc(Cl)cc1,27.6*,x,-0.2%,56.4*
COC(=O)C1=C(C)NC(C)=C([N+](=O)[O-])[C@@H]1c1ccccc1C(F)(F)F,-1.3,x,x,-7.9
CCOC(=O)c1c(CN2CCN(CCO)CC2)n(-c2ccccc2)c2cc(Br)c(O)cc12,-3.5,1.65µM*,2.08µM*,-21.5
